# TROY signal inh: TROY signaling inhibition; Q293 LMP1-TROYcd NF-kB luciferase reporter, 4 h; actives 0.98% (n = 360,000); AID 1347056; inhibition, % at 10 µM;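 active = compounds whose plate-normalised and pattern-corrected inhibition of the luciferase reporter signal at the single screening dose is 50% or more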
# Peg3 prom inh-1: inhibitors of Peg3 promoter | actives 1.7% (n = 360,000) | AID 588405 | inhibition, % at 20 µM | HeLa PEG-Prom luciferase reporter, luminescence, overnight;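 active = inhibition of at least 50% at 20 µM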
# KKLEB tox: CF airway cell cytotoxicity counter-screen; KKLEB CF airway cells viability, ATPlite luminescence, overnight; active compounds read low; cells stimulated with P. aeruginosa culture filtrate; activity change (cytotoxicity), % at 5 µM; actives 0.36% (n = 360,000); AID 602141;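 active = corrected activity change at or below -50% at 5 µM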
# CF NFkB inh: inhibitors of cystic fibrosis induced NF-kB. KKLEB NF-kB-GFP reporter, PAF-induced, GFP fluorescence overnight. AID 588850. actives 0.86% (n = 360,000). inhibition, % at 5 µM;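 active = at least 50% inhibition at 5 µM, scaled per plate between neutral and stimulator controls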;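 note: PAF is a Pseudomonas aeruginosa culture filtrate used as stimulus; plate controls were PAF-stimulated DMSO wells for no effect and unstimulated DMSO wells for full effect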
# TWEAK-Fn14 inh: TWEAK-Fn14 signaling inhibition; TWEAK-stimulated Fn14 reporter cells, luciferase luminescence, 8 h; actives 2% (n = 360,000); inhibition, % at 10 µM; in the data active = inhibition above about 50%
# HIF-2a block: blocks HIF-2a reporter activity; 786-0 RCC cells HIF-2a reporter, luciferase luminescence, overnight; inhibition, % at 18.8 µM; actives 0.72% (n = 360,000);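 active = inhibition of the luminescence signal of 40% or more relative to plate controls, in a single-dose primary screen at 18.75 µM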
# Peg3 prom inh-2: Peg3 promoter inhibition confirmation; shares compounds with Peg3 prom inh-1; HeLa PEG-Prom luciferase reporter, luminescence, overnight; actives 84% (n = 1,300); inhibition, % at 20 µM; AID 602417;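 active = at 20 µM dose, 40% or more inhibition averaged across four replicates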
# Numbers without * were called inactive; x = no result shown. In the library only some 4% were active in any assay of this set; here they are far more common.
SMILES,TROY signal inh,Peg3 prom inh-1,KKLEB tox,CF NFkB inh,TWEAK-Fn14 inh,HIF-2a block,Peg3 prom inh-2
Nc1c(NCc2ccccc2)c(=O)c1=O,15,10,-1,-2,11,11,x
CCOC(=O)c1cc2c(=O)n3ccccc3nc2n(CCOC)c1=NC(=O)c1c(-c2c(F)cccc2Cl)noc1C,4,53*,-8,-30,15,30,30
Cc1cc(Br)ccc1NC(=O)CNC(=O)Cn1ncc(Cl)c(Cl)c1=O,28,111*,-51*,91*,60*,8,98*
NS(=O)(=O)c1ccc(NC(=O)COC(=O)CCc2nc3ccccc3c(=O)[nH]2)cc1,-2,0,13,-37,-10,10,x
Cc1cc(C)n(CCC(=O)N/N=C/c2ccc(O)cc2)n1,9,1,-4,-10,6,8,x
O=C1c2cccc3cccc(c23)C(=O)N1CCCN(C(=O)c1cccs1)c1cccc(F)c1,-4,52*,-12,-9,39,21,33
O=C(CCCN1C(=O)c2ccccc2C1=O)NCCCn1ccnc1,1,-2,9,-11,-4,12,x
O=C(CNCCC1=CCCCC1)Nc1ccc(N2CCCCCC2)cc1,10,86*,-11,15,3,33,99*
Cc1ccccc1OCc1nnc(SCC(=O)Nc2ccc3c(c2)oc2ccccc23)n1C,-15,-2,23,-32,-49,-81,x
Cc1ccccc1-c1nc(CN2CCC(C(=O)NC3CCN(Cc4ccccc4)CC3)CC2)c(C)o1,-7,56*,-8,20,-8,2,-7
CC1CN(C(=O)COC(=O)COc2ccc(C#N)cc2)CC(C)O1 (stereo not drawn),9,18,-16,25,6,10,x
Cc1cccc(C)c1NC(=O)C1(C)CSCC(=O)N1Cc1cccc(F)c1 (stereo not drawn),x,x,x,x,x,3,x
CCOC(=O)CSC1=NC(=O)/C(=C\c2ccc(Cl)cc2)S1,-23,88*,-4,9,-16,-172,0
CCOC(=O)CSc1nc2c(c(=O)[nH]1)C(C)(CC)Cc1ccccc1-2 (stereo not drawn),-11,33,-2,12,-11,9,x
O=[N+]([O-])c1ccccc1N=NNc1ccccc1,-9,-257,16,-28,-26,-214,x
CCN(CC)CCCCNc1ncc2cc(-c3cc(OC)cc(OC)c3)c(NC(=O)NC(C)(C)C)nc2n1,5,74*,-28,23,-7,-9,77*
COC(=O)C1=C(C)N(Cc2ccccc2)C(=NCc2cccc(Cl)c2)N[C@H]1c1ccccc1,-6,101*,-25,42,-21,-1,98*
Cc1ccccc1Cn1c(C)cc(C)c(C#N)c1=O,-1,8,0,6,9,7,x
Cc1c(CCOC(=O)C23CC4CC(CC(C)(C4)C2)C3)sc[n+]1CC(=O)c1ccccc1,42,54*,-14,4,6,15,91*
CC(Sc1ncnc2c1cnn2-c1ccccc1)C(=O)NCC1CCCO1 (stereo not drawn),-10,-40,2,-2,-25,-54,x
CC1(C2CC2)NC(=O)N(CC(=O)N2CCN(c3ccccc3)CC2)C1=O (stereo not drawn),-17,0,-9,-34,11,5,x
CCCc1ccc(C(=O)O/N=C(\N)c2ccccn2)cc1,83*,108*,-43,7,99*,63*,97*
CC(=O)c1cccc(NC(=O)COC(=O)C2CCCN2C(=O)c2cccs2)c1 (stereo not drawn),-17,12,-4,-1,-18,15,x
CCN(Cc1ccccc1)S(=O)(=O)c1ccc(C(=O)N(CCCN(C)C)c2nc3cc4c(cc3s2)OCO4)cc1,-9,87*,0,-11,-10,3,99*
O=C(C[n+]1ccc(-c2cc(C(=O)Nc3cccc(C(F)(F)F)c3)c3ccccc3n2)cc1)c1cccc([N+](=O)[O-])c1,3,89*,-4,11,-32,17,62*
SMILES,TROY signal inh,Peg3 prom inh-1,KKLEB tox,CF NFkB inh,TWEAK-Fn14 inh,HIF-2a block,Peg3 prom inh-2
CCCCN1CC(COCc2ccccc2)Oc2cccc(N3CCCC3)c2S1(=O)=O (stereo not drawn),-13,25,8,-3,-15,6,x
Nc1ccc(-c2nc3ccc(C(=O)O)cc3s2)cc1,21,101*,3,8,97*,88*,94*
CN(C[C@H](Cc1ccccc1)N(C[C@@H](CC1CCCCC1)N(CCc1ccccc1)N=O)N=O)N=O,13,16,-24,39,16,2,x
CC(C)NC(=O)NC(=O)COC(=O)c1c2c(nc3ccccc13)CCC2,32,92*,1,18,45,16,86*
CN(C)CCCNc1ncnc2oc(-c3ccccc3)c(-c3ccccc3)c12,-39,97*,-13,8,-11,-6,97*
Cc1ccc(C(=O)Nc2nc3ccccc3[nH]2)cc1,71*,71*,-52*,-9,97*,63*,64*
Cc1ccc(S(=O)(=O)N2CCN(C(=O)CN3C(=O)NC(C)(CCC(C)C)C3=O)CC2)c(C)c1 (stereo not drawn),6,4,6,0,5,9,x
O=C(ONC1=NCCCCC1)c1c(F)cccc1F,-12,8,-10,17,-43,15,x
COc1ccc(-c2nc3c(C(=O)NCCN(C)C)cccc3c3ccccc23)cc1,-72,95*,-1,-126,-175,1,99*
CCOc1ccc(OCC(O)CN2CCN(S(=O)(=O)c3cccc(C(F)(F)F)c3)CC2)cc1 (stereo not drawn),8,21,-10,3,4,4,x
Cc1cc(C(=O)CSc2nnc3c(Cl)cc(Cl)cn23)c(C)n1C,-6,10,3,7,-9,7,x
COCCn1c(C)cc(C(=O)COC(=O)c2cccc(O)c2)c1C,86*,75*,-4,-8,96*,38,68*
Cc1cc(C)c(S(=O)(=O)ON2C(=O)c3ccccc3C2=O)cc1C,16,70*,2,-2,0,39,41*
O=C(COC(=O)c1c2c(nc3ccccc13)/C(=C\c1cccs1)CCC2)Nc1ccccc1,6,55*,15,-38,42,16,60*
CCOc1ccc(N2C(=O)CC(Sc3ncccn3)C2=O)cc1 (stereo not drawn),-16,1,7,-2,7,2,x
Brc1ccc(N=Nc2ccc3ccccc3n2)cc1,76*,73*,-98*,-26,99*,62*,68*

# Screening results from PubChem BioAssay.
